The text below walks through data of PubChem BioAssay (EPA / NIEHS).

Calls of active or inactive are those of the source. How the source made its calls: active means hit-call score of the fitted dose curve at least 0.9, where 1 is the maximum; inactive means score below 0.9.

This assay in a line: BSK_IMphg_SRB: Viability Assessment in the BioMAP Diversity Plus: IMphg Assay (AID 2284292).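 Further: measured one day after compound addition.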 The conditions noted are these: primary human endothelial cells with macrophages. As for the experimental part:
BSK_IMphg is a cell-based, multiplexed-readout assay that uses venular endothelial cells and macrophages, a human vascular primary cell, with measurements taken at 24 hours after chemical dosing in a microplate: 96-well plate.BSK_IMphg_SRB is an assay component measured in the BSK_IMphg assay. It measures […] related to cell death using Sulforhodamine staining technology.Data from the assay component BSK_IMphg_SRB was analyzed at the endpoint, BSK_IMphg_SRB, in the positive analysis fitting direction relative to DMSO as the negative control and baseline of activity. Using a type of viability reporter, gain or loss-of-signal activity can be used to understand protein changes. To generalize the intended target to other relatable targets, this assay endpoint is annotated to the 'cell morphology' intended target family, where the subfamily is 'cell conformation'.
The levels of cell surface (or secreted, indicated by the prefix "s") biomarker endpoints were measured by ELISA. Overt cytotoxicity to cells in confluent adherent cultures (all systems other than the BT system) was assessed by measuring total protein levels using sulforhodamine B (SRB) staining in parallel cultures at the time of biomarker measurements, indicated as SRB endpoints. For proliferation assays for adherent cell types, individual cell types are cultured at sub-confluence and relative cell numbers quantified by SRB staining at time points optimized for each system (48 h: 3C and CASM3C systems; 72 h: BT and HDF3CGF systems; 96 h: SAg system). SRB was performed by staining cells with 0.1% SRB after fixation with 10% TCA and reading wells at 560 nm.Viability and proliferation of PBMC (T cells) was quantified by Alamar Blue reduction for the SAg and BT systems. For PBMC viability (referred to as PBMC Cytotoxicity within the assay endpoint names), cells were plated (75,000/well in a 96-well plate) and then chemical samples added for 1 h before addition of activators, SEB and TSST-1 (20 ng/mL final concentration each). Cells were incubated for 90 h. Then, Alamar Blue (20 uL/well) (Invitrogen, Cat DAL1100) was added for 6 h, and the plates were read with a fluorescence microplate reader at 546/580 nm (excitation/emission). For PBMC proliferation, cells were plated and activated as above but incubated for only 16 h prior to addition of Alamar Blue. Plates were read after 6 h.
With `FC(F)=C(F)C(F)(F)C(F)(F)C(F)(F)C(F)(F)C(F)(F)C(F)(F)F`, the result was inactive.

With `FC(F)(F)COC(OCC(F)(F)F)OCC(F)(F)F`, the outcome was inactive.

For the molecule `O=S(=O)(O)CCC(F)(F)C(F)(F)C(F)(F)C(F)(F)C(F)(F)C(F)(F)F`, the result was inactive.

In the case of `FC(F)C(F)(F)COCC1CO1` (stereo not given), the result was inactive.

With `OCCC(F)(F)C(F)(F)C(F)(F)C(F)(F)F`, the outcome was inactive.

Turning to `O=C(Cl)C(F)(F)C(F)(F)C(F)(F)C(=O)Cl`, the result was inactive.

In the case of `FC(F)(F)C(F)(F)C(F)(F)C(F)(F)C(F)(F)C(F)(F)I`, the result was inactive.

`OC(O)(C(F)C(O)(O)C(F)(F)F)C(F)(F)F`: the result was inactive.

Turning to `C[Si](C)(C)C(F)(F)C(F)(F)C(F)(F)F`, the outcome was inactive.

Take `NCC(F)(F)C(F)(F)C(F)(F)C(F)(F)F`: the outcome was inactive.
